# Bcl-xL primary = inhibitors of human Bcl-xL, primary screen, biochemical, fluorescence polarization, HTS | GST-Bcl-xL / FITC-Bim BH3 peptide fluorescence polarization | inhibition, % at 10.9 µM | 320,000 compounds, 0.7% hits | AID 2129, 2009;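 active = inhibition above the mean of all tested compounds plus 3 SD, cutoff set per campaign, cut at about 30% in these data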;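 also: 0% = DMSO wells and 100% = unlabeled Bim-BH3 peptide competitor; inhibitors lower millipolarization by displacing the labeled peptide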
# Target sequence (Q07817 whole entry, looked up): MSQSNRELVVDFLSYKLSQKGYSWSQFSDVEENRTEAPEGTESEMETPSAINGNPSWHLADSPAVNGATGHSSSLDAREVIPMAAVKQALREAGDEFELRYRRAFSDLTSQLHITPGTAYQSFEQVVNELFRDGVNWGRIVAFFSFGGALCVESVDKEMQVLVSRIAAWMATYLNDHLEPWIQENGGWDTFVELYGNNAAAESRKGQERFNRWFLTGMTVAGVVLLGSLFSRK
# Mcl1-Noxa inh = Mcl-1/Noxa binding inhibitors, primary screen, biochemical, TR-FRET, 1536-well. 220,000 compounds, 1.5% hits. TR-FRET Mcl-1/Noxa peptide binding, 2 h. inhibition, % at 21.7 µM;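 active = compounds that cut the protein-peptide binding signal by more than 50% relative to plate controls in a single-dose test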;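 also: His-tagged Mcl-1 with rhodamine Noxa BH3 peptide and terbium anti-His antibody; 0% = Mcl-1 plus Noxa peptide wells and 100% = peptide-only wells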
# Target sequence (Q07820 whole entry, looked up): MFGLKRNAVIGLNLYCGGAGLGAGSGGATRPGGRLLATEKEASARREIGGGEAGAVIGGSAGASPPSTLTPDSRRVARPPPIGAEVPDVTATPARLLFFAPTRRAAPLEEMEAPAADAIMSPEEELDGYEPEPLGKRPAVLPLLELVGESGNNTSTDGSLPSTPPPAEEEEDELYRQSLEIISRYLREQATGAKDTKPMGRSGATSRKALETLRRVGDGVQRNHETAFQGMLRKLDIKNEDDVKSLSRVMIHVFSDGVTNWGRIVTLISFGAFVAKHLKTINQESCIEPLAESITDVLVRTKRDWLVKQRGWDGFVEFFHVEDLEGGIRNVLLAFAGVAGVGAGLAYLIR
# MCL1-BIM inh = inhibitors of MCL1 binding to BIM-BH3, primary screen, biochemical, fluorescence polarization. Induced myeloid leukemia cell differentiation protein Mcl-1 (Homo sapiens), Q07820. GST-MCL1 / FITC-Bim-BH3 fluorescence polarization. inhibition, % at 10.9 µM. 320,000 compounds, 0.68% hits. AID 2057, 2009;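 active = inhibition above the mean inhibition of all tested compounds plus 3 SD, set per campaign, cut at about 40% in these data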;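 also: 0% = DMSO wells and 100% = unlabeled Bim-BH3 peptide control; higher means more loss of mP so more displacement of Bim peptide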
# Mcl1-Bid inh = Mcl-1/Bid binding inhibitors, primary screen, biochemical, TR-FRET, 1536-well; Induced myeloid leukemia cell differentiation protein Mcl-1 (Homo sapiens), Q07820; TR-FRET Mcl-1/Bid-Dy647 peptide binding; inhibition, % at 21.7 µM; 220,000 compounds, 0.97% hits; AID 1021, 2008;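 active = compounds that cut the binding signal by more than half at the single screening dose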;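 also: His-tagged Mcl-1 with europium anti-His antibody binding Bid BH3 peptide; 0% = Mcl-1 plus peptide wells and 100% = peptide-only wells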
# Bim-Mcl-1 = inhibitors of Bim peptide binding to Mcl-1, primary screen, biochemical, bead-based flow cytometry, multiplex; Bim peptide-Mcl-1 binding; AID 1009, 2008; Induced myeloid leukemia cell differentiation protein Mcl-1 (Homo sapiens), Q07820; 190,000 compounds, 0.1% hits; inhibition, % at 10 µM; in the data active = inhibition above about 40%;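 also: 0% = no compound tracer wells and 100% = peptide blocker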
# GLD-1 TGE inh = GLD-1/TGE RNA complex disruptors, primary screen, biochemical, fluorescence polarization | 320,000 compounds, 0.44% hits | Female germline-specific tumor suppressor gld-1 (Caenorhabditis elegans), Q17339 | purified GLD-1 + fluorescein TGE RNA | AID 2280, 2010 | inhibition, % at 5.96 µM;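 active = percent inhibition above a per-plate cutoff, the plate mean of test compounds plus 3 SD, cut at about 30% in these data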;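 also: 0% = DMSO wells with GLD-1 and probe and 100% = wells lacking GLD-1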
# Bcl-xL conf = Bcl-xL inhibitors blocking Bim BH3 binding, confirmation, counter-screen for MCL1 inhibitor project, biochemical, fluorescence polarization; GST-Bcl-xL / FITC-Bim BH3 peptide FP binding; shares compounds with MCL1-BIM inh; inhibition, % at 10.9 µM; 1,700 compounds, 54% hits;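 active = inhibition above a cutoff equal to the mean inhibition of all tested compounds plus 3 SD, cut at about 30% in these data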;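 also: 0% = DMSO wells and 100% = unlabeled Bim BH3 control peptide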
# MCL1 inh confirm = inhibitors of MCL1 binding to BIM-BH3, confirmation, biochemical, fluorescence polarization, triplicate; inhibition, % at 10.9 µM; GST-MCL1 / FITC-Bim-BH3 fluorescence polarization; AID 2168, 2009; shares compounds with MCL1-BIM inh; 1,700 compounds, 61% hits;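 active = inhibition above the average of all tested compounds plus 3 SD, cut at about 40% in these data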;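 also: 0% = DMSO wells and 100% = unlabeled Bim-BH3 control peptide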
# Numbers without * were called inactive; / = no result shown; + = active, no number. Hits are enriched below; roughly 2.3% of the tested compounds scored in any of these assays.
SMILES,Bcl-xL primary,Mcl1-Noxa inh,MCL1-BIM inh,Mcl1-Bid inh,Bim-Mcl-1,GLD-1 TGE inh,Bcl-xL conf,MCL1 inh confirm
CCOC(=O)c1[nH]cnc1C(=O)Nc1ccc(F)cc1,2.8,15.9,6.7,-20.7,-2.0,0.7,/,/
O=C(c1ccc2nc(-c3ccco3)c(-c3ccco3)nc2c1)N1CCN(c2ncccn2)CC1,38.4*,100.4*,80.8*,-47.0,8.0,14.9,34.9*,50.2*
CCc1ccc(C2C(C#N)=C(N)SC(N)=C2C#N)s1,-50.4,25.8,-97.5,-79.0,-2.0,-60.2,/,/
CC(C)(C)c1ccc(C(=O)Nc2cccc3c(=O)[nH][nH]c(=O)c23)cc1,28.6,3.7,42.8*,-41.8,-1.0,46.0*,41.6*,46.8*
NC(=O)c1nnn(-c2cccc(C(F)(F)F)c2)c1-c1ccccc1,-1.3,6.8,0.8,-13.4,/,3.0,/,/
COC(=O)c1ccccc1NC(=O)c1noc2c1CCC2,11.7,70.4*,40.9*,-53.2,-4.0,0.0,14.5,49.4*
C/C(=N\NC(=O)c1cc(O)cc(O)c1)c1ccc(NC(=O)Cc2ccccc2)cc1,32.1*,/,78.2*,/,/,5.9,46.4*,93.2*
O=C(c1nc2n(n1)C(c1ccc(Cl)cc1)C=C(c1ccccc1)N2)N1CCOCC1 (centres undefined),65.2*,-1.3,75.3*,-8.7,-4.0,47.8*,70.9*,89.0*
COc1ccccc1/C=C/C(C)=O,-3.7,3.1,-1.3,-5.6,0.0,-28.3,/,/
CN1CC=C2C(C#N)=C(N)C(C#N)(C#N)[C@H](c3cccc(Cl)c3)C2C1 (some centres undefined),104.4*,13.3,115.5*,-33.7,-2.0,78.8*,31.1*,36.1
Cc1cc(NC(=O)CSc2nc(-c3ccccc3)cs2)no1,2.2,-3.5,4.2,3.4,-1.0,-6.9,/,/
COc1ccc(NC(=O)COc2cccc(C(F)(F)F)c2)cn1,71.1*,/,69.7*,/,/,61.4*,82.4*,92.1*
CCOc1ccc(C(=O)NC2CCN(CC(=O)NCc3ccccc3)CC2)cc1,1.2,/,-2.7,/,/,-13.8,/,/
O=C(Cc1ccc2cccnc2c1)c1ccc(O)cc1O,6.0,12.5,7.0,-31.1,-4.0,-1.7,/,/
COc1ccc(C2=CC3=C(Br)C(=O)C(C)(OC(=O)c4cccs4)C(=O)C3=CO2)cc1 (centres undefined),20.1,/,42.2*,/,/,12.9,20.1,51.0*
CCN(CC)c1ccc2c(c1)CCCN2,105.3*,69.0*,128.2*,-55.3,14.0,90.1*,28.4,19.2
COC(=O)CN(c1ccccc1)S(=O)(=O)c1ccc(F)cc1,2.1,7.3,+,-1.1,-2.0,-0.1,8.2,10.3
Cc1csc(NC(=O)c2cc(-c3ccco3)nc3ccccc23)n1,19.4,98.7*,39.9*,12.5,-2.0,-4.3,20.7,60.3*
O=c1c(Cc2ccc(Cl)cc2)c(O)ccn1Cc1cccs1,6.8,14.2,0.5,-18.0,-1.0,0.5,/,/
CC1(c2ccc(C#N)cc2)NC(=O)N(CC(=O)Nc2cc(S(=O)(=O)N3CCOCC3)ccc2Cl)C1=O (centres undefined),-3.2,15.5,0.1,-0.1,2.0,8.3,/,/
COC(=O)CCC(=O)OC1(C)C(=O)C=C2C=C(c3ccsc3)OC=C2C1=O (centres undefined),20.6,/,51.4*,/,/,28.3,29.0,76.5*
CCc1ccc(S(=O)(=O)Nc2ccc(O)c3c(=O)cc(-c4ccccc4Cl)oc23)cc1,4.7,0.8,0.3,-14.7,/,5.8,/,/
COc1cc(OC)cc(C(=O)NCCCCCCNC(=O)c2cc(OC)cc(OC)c2)c1,44.4*,/,48.5*,/,/,24.2,38.5*,49.5*
CC1=Nc2ccccc2/C1=C\c1nc(-c2ccc(C(F)(F)F)cc2)oc1O,59.9*,-1.7,57.8*,2.6,-1.0,10.8,100.0*,126.5*
CS(=O)(=O)Nc1nc2n(n1)C(c1ccccc1)C=C(c1ccc(Br)cc1)N2 (centres undefined),156.8*,18.3,181.3*,26.3,0.0,157.4*,133.5*,164.1*
SMILES,Bcl-xL primary,Mcl1-Noxa inh,MCL1-BIM inh,Mcl1-Bid inh,Bim-Mcl-1,GLD-1 TGE inh,Bcl-xL conf,MCL1 inh confirm
Cc1cccc(Cn2c(N3CCN(C)CC3)nc3c2c(=O)[nH]c(=O)n3C)c1,0.0,/,1.1,/,/,6.5,/,/
C/C=C(/C)C(=O)O[C@@H]1Cc2c(ccc3ccc(=O)oc23)OC1(C)C,/,/,/,/,/,2.0,/,/
CCC(=O)Nc1nc2n(n1)C(c1ccc(OC)cc1)C=C(c1ccccc1)N2 (centres undefined),59.9*,15.7,59.6*,-31.1,-3.0,51.2*,74.9*,91.8*
O=C(Cn1nnc(-c2ccccc2NC(=O)c2ccccc2F)n1)NC1CCCC1,0.5,-36.9,-12.8,-16.0,-3.0,-86.9,/,/
COC(=O)CCC(=O)OC1(C)C(=O)C=C2C=C(C3CC3)N(c3ccc(CO)cc3)C=C2C1=O (centres undefined),63.5*,/,93.8*,/,/,45.0*,46.1*,64.4*
CCCNC(C)C(=O)Nc1ccccc1C (centres undefined),-1.6,-26.2,7.4,-3.4,-1.0,-1.7,/,/
CC(=O)N1CCN(c2nc(CC(C)C)c3c(c2C#N)CCC3)CC1,166.4*,11.1,+,-10.1,0.0,156.9*,19.0,30.2
Cc1cc(C)c(C)c(OCCCn2ccnc2)c1,6.0,20.6,10.8,24.2,-1.0,6.8,/,/
CCCC(=O)OCCNc1cc(SCc2ccco2)c2nonc2c1[N+](=O)[O-],22.6,31.9,42.8*,-30.6,2.0,5.2,7.2,11.3
COc1cccc(-c2ccc3c(N)c(C(=O)NC4CC4)sc3n2)c1,-5.6,21.5,3.0,-25.6,/,5.0,/,/
CCOc1cc(C2CC(=O)NC(SCC)=C2C#N)ccc1O (centres undefined),5.2,25.1,6.0,-11.7,3.0,4.8,/,/
CNC(=O)c1ccsc1NC(=O)CS(=O)(=O)c1ccc(Cl)cc1,8.4,/,8.5,/,/,3.0,/,/
CCN(CC)c1ccc2cc(-c3nc4ccccc4[nH]3)c(=O)oc2c1,80.8*,26.2,75.5*,96.3*,3.0,42.1*,89.5*,105.0*
CNC(=O)c1ccsc1NC(=O)c1coc2ccccc2c1=O,3.8,28.9,0.3,34.8,0.0,-6.1,/,/
COc1ccc(C2CC(=O)C3=C(C2)Nc2ccccc2N(C(=O)CCC(=O)O)C3c2ccc(F)cc2)cc1 (centres undefined),4.9,8.3,-1.7,-11.5,/,8.5,/,/

# Screening data as filed in PubChem.
